# Legend:
# Conditions in all cases: concentration: 1 μM, replicates: in singlicate; n = 1
# CSF1R = tested on: CSF1R
# CSK = tested on: CSK
# CSNK1A1L = tested on: CSNK1A1L
# CSNK1A1 = tested on: CSNK1A1
# CSNK1D = tested on: CSNK1D
# CSNK1E = tested on: CSNK1E
# CSNK1G1 = tested on: CSNK1G1
# CSNK1G2 = tested on: CSNK1G2
# CSNK1G3 = tested on: CSNK1G3
# CSNK2A1 = tested on: CSNK2A1
# CSNK2A2 = tested on: CSNK2A2
# CTK = tested on: T1, CTK
# T1 construct: gene MATK
# DAPK1 = tested on: DAPK1
# DAPK2 = tested on: DAPK2
# DAPK3 = tested on: DAPK3
# DCAMKL1 = tested on: T2, DCAMKL1
# T2 construct: gene DCLK1
# DCAMKL2 = tested on: T3, DCAMKL2
# T3 construct: gene DCLK2
# DCAMKL3 = tested on: T4, DCAMKL3
# T4 construct: gene DCLK3
# DDR1 = tested on: DDR1
# DDR2 = tested on: DDR2
# 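Further: KINOMEscan kinase panel screen.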
SMILES,%Inh (CSF1R),%Inh (CSK),%Inh (CSNK1A1L),%Inh (CSNK1A1),%Inh (CSNK1D),%Inh (CSNK1E),%Inh (CSNK1G1),%Inh (CSNK1G2),%Inh (CSNK1G3),%Inh (CSNK2A1),%Inh (CSNK2A2),%Inh (CTK),%Inh (DAPK1),%Inh (DAPK2),%Inh (DAPK3),%Inh (DCAMKL1),%Inh (DCAMKL2),%Inh (DCAMKL3),%Inh (DDR1),%Inh (DDR2)
COc1cc(Nc2ccnc3ccc(C(F)(F)F)cc23)cc(OC)c1OC [GW577382],8%,3%,19%,36%,21%,9%,3%,0%,27%,10%,62%,8%,0%,4%,26%,5%,0%,2%,0%,23%
Cc1nnc(-c2ccc3ncn(-c4ccc(S(C)=O)cc4)c3c2)o1 (stereo not shown),12%,0%,14%,0%,9%,8%,0%,18%,24%,22%,35%,0%,26%,0%,0%,37%,12%,9%,0%,0%
CC(C)(C)c1ccc(C(=O)Nc2cn3cc(-c4ccccc4)ccc3n2)cc1,0%,0%,0%,0%,0%,28%,0%,8%,20%,15%,75%,0%,9%,0%,0%,33%,0%,21%,4%,28%
Nc1nc(N)c2nc(-c3ccccc3)[nH]c2n1 [SKF-12778],2%,0%,0%,52%,26%,25%,18%,32%,30%,14%,22%,24%,12%,0%,1%,15%,0%,60%,0%,9%
COc1cc(OC)cc(-c2cc3cnc(N)nc3nc2NC(=O)NC(C)(C)C)c1,73%,0%,0%,36%,0%,0%,0%,0%,32%,0%,0%,1%,0%,0%,0%,0%,0%,0%,68%,11%
FC(F)(F)c1ccc(-c2ncn(CCCN3CCOCC3)c2-c2ccncc2)cc1 [SB-217780],25%,18%,33%,21%,0%,0%,0%,0%,12%,20%,5%,0%,14%,5%,15%,13%,35%,4%,5%,0%
CCc1nc(-c2cccc(C)c2)c(-c2ccncc2)s1,0%,0%,12%,58%,68%,70%,0%,10%,12%,4%,0%,0%,11%,0%,9%,30%,2%,4%,30%,17%
COc1ccc(-n2cnc3c(N)ncnc32)cc1 [SKF-97236],0%,4%,7%,33%,42%,34%,13%,11%,6%,12%,3%,3%,13%,1%,0%,13%,0%,9%,10%,0%

# — article PMC5540273 (PLoS ONE, 2017)
